Test results published in PubChem BioAssay (NCI).
About 79,000 compounds went through this panel and 15% of them were active in at least one assay; those are over-represented in the sample as a whole. Unmarked numbers belong to inactive results. The source made the active and inactive calls. No stated cut-off is given here; in the data, active means growth inhibition above about 70%; inactive means the rest. *1 amine or outer side, *2 acyl side, *3 side chain or, on linkers, in order; H or OH if unused. Where a SMILES comes first, the peptide text is derived from it. [ ]: non-standard residue; d: D form. X12 = NC(N)=NCC(O)CC(N[*:1])C(=O)[*:2]; Orn = NCCC[CH](N)C(=O)O

Key:
[1] = NCI Yeast Anticancer Drug Screen. Data for the rad50 strain (AID 155);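 further: 0% = growth of vehicle-only cultures of the same strain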; details: S. cerevisiae rad50 strain growth inhibition; at 50.0 µM; hits give high values
Outline: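 A DNA repair-deficient yeast mutant serves as the test organism; compound-induced growth inhibition is calculated against vehicle-treated cells.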

[2] = NCI Yeast Anticancer Drug Screen. Data for the mec2-1 strain (AID 157); details: S. cerevisiae mec2-1 strain, at 50.0 µM, hits give high values
Outline: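 Each compound was tested on mec2-1 yeast, a strain altered in DNA damage repair or cell cycle control. Growth inhibition is reported relative to vehicle.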

[3] = NCI Yeast Anticancer Drug Screen. Data for the sgs1 mgt1 strain (AID 161);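 further: 0% = growth of cultures given vehicle only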; details: S. cerevisiae sgs1 mgt1 strain, at 50.0 µM, hits give high values
Outline: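 Inhibition of yeast growth, normalised to vehicle-treated controls, is reported for a strain bearing genetic alterations in DNA damage repair.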

[4] = NCI Yeast Anticancer Drug Screen. Data for the cln2 rad14 strain (AID 165);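 further: 0% = growth equal to vehicle treated cultures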; details: S. cerevisiae cln2 rad14 strain, at 50.0 µM, hits give high values
Outline: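 Test compounds were added to cln2 rad14 yeast cultures; inhibition of growth was then determined by comparison with vehicle treatment.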

[5] = NCI Yeast Anticancer Drug Screen. Data for the bub3 strain (AID 167); details: S. cerevisiae bub3 mutant strain, at 50.0 µM, hits give high values
Outline: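 Inhibition values come from growth of compound-treated mutant yeast normalised to vehicle-treated controls.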

[6] = NCI Yeast Anticancer Drug Screen. Data for the mlh1 rad18 strain (AID 175); details: S. cerevisiae mlh1 rad18 strain growth inhibition; at 50.0 µM; hits give high values
Outline: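 Inhibition values reflect reduced growth of mutant yeast versus vehicle-treated controls following compound exposure; the mutations affect DNA damage repair.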

Compound	growth inhibition [1]	growth inhibition [2]	growth inhibition [3]	growth inhibition [4]	growth inhibition [5]	growth inhibition [6]
[Cl-].[Nd+3].[O-]/N=C(\c1ccccc1)c1ccccn1.[O-]/N=C(\c1ccccc1)c1ccccn1.[O-]/N=C(\c1ccccc1)c1ccccn1	50.1%	35.4%	42.6%	25.2%	47%	58%
CN1CCc2ccccc2/C(=C(/O)c2ccccc2)C1=O	28.8%	7.15%	12.3%	24.9%	13.3%	10.1%
CC(=O)N(c1ccccc1)c1cc(Cl)cc[n+]1[O-]	8.5%	3.5%	5.45%	-3.7%	5.3%	-2.05%
CC1CCC(C(C)C)C(OC(=O)N/N=C/N(C)C)C1 (stereo not drawn)	1.65%	17.2%	4.4%	20%	-0.95%	25.1%
O=C(O)C(O)c1ccc(Cl)cc1Cl (stereo not drawn)	1.3%	-5.85%	10.9%	7.25%	-19.3%	1.35%
CC(C)(C)C(=O)NO	-12.6%	-12.1%	-13.6%	6.8%	4.5%	-0.3%
Cc1cc(Cc2ccc(NC(=O)N3CC3)c(C)c2)ccc1NC(=O)N1CC1	-2.95%	-8.25%	-6.8%	0.25%	10.8%	-18.9%
COc1ccc(CC(O)CN2CCC(CCN)CC2)cc1 (stereo not drawn)	-19.8%	-7.45%	-12.2%	-47.9%	23.6%	-5.65%
Cc1cc(=O)n2c3c(cccc13)CCC2	26.3%	-1.5%	-3.15%	7.15%	3.9%	11.9%
Cc1c(O)c2cccc(-c3ccccc3)c2oc1=O	5.8%	17.5%	11.1%	-6.3%	-4.8%	17.6%
N#CC(=Nc1ccc2ccccc2c1)C1=C(O)c2ccccc2C1=O	15.8%	-3.2%	0.2%	-30.4%	10.2%	11.8%
COC(=O)C1CC/C(=N\Nc2ccc([N+](=O)[O-])cc2[N+](=O)[O-])CC1C(=O)OC (stereo not drawn)	10.2%	-5.75%	-8.75%	-1.65%	5.2%	19.6%
Cc1cc(N(CCC#N)CCC#N)ccc1/C(N=Nc1ccc([N+](=O)[O-])cc1)=N\NC(=O)c1cc(Cl)ccc1C(=O)c1ccccc1	9.3%	3.15%	-15.7%	-4.25%	-22.4%	7.7%
CC(O)C(NC(=O)C(CCCN)NC(=O)C(CC(O)CN=C(N)N)NC(=O)C(N)CCCN=C(N)N)C(=O)NC(CCCN)C(=O)NC(CC(O)CN=C(N)N)C(=O)NC(Cc1ccc(O)cc1)C(=O)O (stereo not drawn) (tested in a mixture with another compound) (H-R[X12][Orn]T[Orn][X12]Y-OH; configuration not given here)	39.6%	-3.3%	19.5%	8.45%	27.9%	38.1%
Cc1cc2[nH]c3ccccc3n2c(=O)c1N=Nc1ccccc1	3.1%	4.65%	9.75%	-14.3%	7.05%	15.8%
Clc1ccc(-c2nc(CSc3ccccn3)cs2)cc1	13.7%	-12.4%	49.5%	-22.2%	28.9%	-6.8%
CSc1c(C#N)c2c(Cl)ncnc2n1C(C)=O	1.7%	14.3%	9.95%	-71.5%	-7.5%	5.35%
O=S(=O)(/N=C1C=C/C(=N\S(=O)(=O)c2ccccc2)C2C/1C2(c1ccccc1)c1ccccc1)c1ccccc1 (stereo not drawn)	39.7%	17.6%	29.8%	-30.6%	1.75%	13.7%
O=c1[nH]nc(S(=O)(=O)NC2CCCCC2)c(=O)[nH]1	12.6%	-13.1%	-7.3%	-20.9%	2.65%	5.6%

Compound	growth inhibition [1]	growth inhibition [2]	growth inhibition [3]	growth inhibition [4]	growth inhibition [5]	growth inhibition [6]
C=C(C)c1ccc2c(c1)C(=O)C[C@@H]1[C@](C)(C#N)CCC[C@]21C	-19.9%	-16.3%	32.2%	-52%	46.9%	-33.9%
CNc1ccccc1C(=O)N/N=C\c1ccc(Cl)cc1Cl	-7.75%	-4.9%	-1.3%	-2.85%	-10.1%	-5.15%
Cc1cc(=O)c2cc(Br)cc(Br)c2[nH]1	11.8%	-13.8%	8.3%	0.05%	9.85%	12%
O=C1NC2CCC(NC(=O)N1c1ccccc1)C1=C2C1	-28.6%	-8.85%	-5.7%	-0.8%	-3.4%	-32.1%
Cc1ccccc1OCC(O)COC(=O)CCS(=O)(=O)O (stereo not drawn)	-25.1%	-7%	-7.85%	8.1%	37.2%	-6.3%
O=C(O)Cc1ccc(Oc2ccc(CC(=O)O)cc2)cc1	-4.15%	-9.5%	1.85%	-48.8%	-8.75%	0.55%
CCOC(=O)C1OC1(C)CC (stereo not drawn)	4.1%	1%	10.3%	-5.85%	-5.25%	-21.4%
O=[N+]([O-])c1ccccc1Sc1ccc2c3c(cccc13)CN(CCCO)C2	66.3%	7.05%	47.6%	6.8%	7.15%	50.9%
OC12c3ccccc3C1(N1CCOCC1)CCCCC21OCCCO1 (stereo not drawn)	12.7%	-11.2%	-17.6%	10.1%	-23.5%	-5.15%
CC(CCc1ccccc1)NC(=O)c1ccccc1 (stereo not drawn)	5%	-40.1%	-1.45%	11.2%	10.7%	-16.6%
O=C1OC2C3c4ccccc4C(c4c3ccc3ccccc43)C2O1 (stereo not drawn)	10.1%	10.9%	19.8%	19.7%	24.1%	29.2%
CCn1nc(C(=O)O)c(=O)c2cc3c(cc21)OCO3	8.1%	7.2%	-9.85%	-15.7%	-3.9%	7.4%
CC(C)C(Br)CCC1=CCC(Br)(Br)C1 (stereo not drawn)	79.1% (active)	82.2% (active)	88.5% (active)	86.2% (active)	84.7% (active)	90.3% (active)
COc1cccc(C2C3=C(COC3=O)Oc3cc4c(cc32)OCO4)c1 (stereo not drawn)	-41.1%	-24.4%	-31.4%	-1.6%	-4.55%	-14.2%
CCCN(CCC)CC(O)CN(CCC)CCC	-0.4%	-24.1%	-21.6%	-36%	5.55%	-0.3%
CC1c2ccccc2CC(CCN(C)C)c2ccccc21 (stereo not drawn)	8.1%	-12.8%	34%	13.4%	28.6%	-20.3%
c1ccc(C2=NC3(CCCCC3)N=C2c2ccccc2)cc1	27.1%	12.3%	6.6%	-32%	21.2%	25.1%
CC(C)CC(NS(=O)(=O)Cc1ccccc1)C(=O)NN (stereo not drawn)	-26.9%	-13.6%	-3.85%	11.2%	7.5%	-22.1%
CN(C)CCSCC(=O)N1c2ccccc2Sc2ccc(Cl)cc21	-5.25%	-7.45%	-2.9%	17.6%	7.95%	-0.5%
